In the library only some 9.2% were active in any assay of this set; here they are far more common.
ELG1 genotoxic – qHTS screen for small molecules that induce genotoxicity in human embryonic kidney (HEK293T) cells expressing luciferase-tagged ELG1. actives 1.3% (n = 330,000). AID 504466, 2011. HEK293T ELG1-luciferase reporter, luminescence, 16 h. Potency, µM (series often up to 46 µM), inactives show at the highest dose activity change, positive = activation, most hits filed as activators; further: % of control where 0% means no effect; nearly all actives have a fitted effect of over 60% in size
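Genotoxic stress is detected as increased luminescence from luciferase-tagged ELG1 in HEK293T cells, measured with ONE-Glo after a 16 hr treatment at 37 °C.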
ELG1 DNA repair – qHTS screen for small molecules that inhibit ELG1-dependent DNA repair in human embryonic kidney (HEK293T) cells expressing luciferase-tagged ELG1. HEK293T ELG1-luciferase reporter, luminescence, 16 h; DNA damage induced by 5-fluorouridine. Potency, µM (top dose mostly 46.1 µM), inactives show top-dose activity change, negative = inhibition, usual class: inhibitors. actives 2.3% (n = 330,000); further: on the % scale 0 is the no-effect control and ±100 the full control effect; nearly all actives have a fitted effect of over 55% in size
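Overnight (16 hr) co-exposure of 2,000 cells/well to 5-fluorouridine and compound at 37 °C preceded detection. Luciferase was quantified via ONE-Glo luminescence; loss of signal denotes inhibition.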
FLuc modulator – qHTS profiling assay for firefly luciferase inhibitor/activator using purifed enzyme and Km concentrations of substrates (counterscreen for miR-21 project). Luciferin 4-monooxygenase (Photinus pyralis), P08659. purified FLuc, Km substrates, luminescence inhibition. Potency, µM (highest dose often 57.5 µM), for inactives: at the highest dose activity change, negative = inhibition, usual class: inhibitors. actives 6.9% (n = 360,000);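 further: plate controls were vehicle for no effect and reference inhibitor for full effect; nearly all actives have a fitted effect of over 55% in size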
Target sequence (P08659 whole entry, looked up): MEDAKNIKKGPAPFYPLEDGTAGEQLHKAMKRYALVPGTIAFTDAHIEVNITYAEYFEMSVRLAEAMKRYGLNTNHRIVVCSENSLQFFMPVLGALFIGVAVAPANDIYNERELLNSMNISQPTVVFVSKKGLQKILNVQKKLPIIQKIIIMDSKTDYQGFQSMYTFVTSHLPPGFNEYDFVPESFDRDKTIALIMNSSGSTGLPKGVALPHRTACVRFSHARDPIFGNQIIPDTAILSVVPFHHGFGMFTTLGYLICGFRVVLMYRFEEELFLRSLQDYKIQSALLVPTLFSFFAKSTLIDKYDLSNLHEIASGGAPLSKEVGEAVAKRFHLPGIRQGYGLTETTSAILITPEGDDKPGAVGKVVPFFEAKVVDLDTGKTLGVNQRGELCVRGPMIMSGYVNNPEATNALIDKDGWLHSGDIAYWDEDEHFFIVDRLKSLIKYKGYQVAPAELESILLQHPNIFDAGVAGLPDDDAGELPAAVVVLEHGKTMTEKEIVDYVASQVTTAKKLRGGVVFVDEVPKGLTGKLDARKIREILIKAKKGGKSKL
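Biochemical qHTS of compounds, final roughly 60 µM downward over six points, against 10 nM purified firefly luciferase using Km concentrations of substrates (10 uM D-luciferin, 10 uM ATP) in Tris acetate pH 7.5 buffer; luminescence output.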
NPC1 promoter act – qHTS Assay for NPC1 Promoter Activators; Potency, µM (titrated, usually from 9.22 µM), for inactives: at the top dose activation, usual class: activators; Huh7 NPC1 promoter luciferase reporter, 24 h; actives 2.4% (n = 320,000); further: % of control where 0% means no effect; nearly all actives have a fitted effect of over 60% in size
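Compounds in DMSO were transferred onto Huh7 NPC1-luciferase reporter cells pre-incubated 2 h; after 24 h at 37 °C, Amplite reagent was dispensed and luminescence recorded 10 min later.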
SMN2 splice up – qHTS Assay for Enhancers of SMN2 Splice Variant Expression | HEK293 SMN2-luciferase splicing reporter, luminescence, 30-36 h | Potency, µM (titrated, usually from 46.1 µM), without a hit: top-dose activity change, positive = activation, actives largely listed as activators | actives 2.8% (n = 210,000); further: % of control where 0% means no effect; nearly all actives have a fitted effect of over 55% in size
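HEK293 cells carry an SMN2 […]–luciferase reporter in which exon 7 inclusion puts luciferase in frame. Cells were plated 10-12 h before compound addition, then incubated 30-36 h at 37C. ONE-Glo luminescence was read; sodium butyrate at 4.5 mM final served as control.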
Rab9 promoter act – qHTS Assay for Rab9 Promoter Activators. Huh7 Rab9 promoter-luciferase reporter, luminescence, 24 h. Potency, µM (doses to about 9.22 µM), inactives show at the top dose activation, negative = inhibition, most hits filed as activators. actives 2.8% (n = 320,000). AID 485297, 2010; further: % of control where 0% means no effect; nearly all actives have a fitted effect of over 60% in size
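Measured in stably transfected Huh7 cells bearing a Rab9 promoter–luciferase construct: 24 h compound treatment at 37 °C, followed by luminescence detection.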
* marks the source's active call; other numbers are inactive results; u = inconclusive; x = not tested or not shown; [ ] = remark or other dose. The call rests on the fitted dose curve; in most records, active means well fitted curve in the direction sought with a large enough effect; inconclusive means small, poorly fitted or top-dose-only effect, or another doubt; inactive means no such curve, though single readings can be large; an effect the other way counts as inactive or inconclusive. Potency means the concentration at half of the fitted maximal effect.

SMILES | ELG1 genotoxic | ELG1 DNA repair | FLuc modulator | NPC1 promoter act | SMN2 splice up | Rab9 promoter act
COc1ccc(C(=O)Nc2ccc(SC(F)F)cc2)cc1 | u | u | 3.01µM* | 2.24µM* | u | 0.794µM*
Cc1cccc(NC(=O)Nc2ccccn2)c1C | 13.0% | u | 9.53µM* | u | x | 3.98µM*
Cc1ccc2c(c1)sc1ncc(NC(=O)c3ccc(F)cc3)c(=O)n12 | 4.6% | u | -4.5% | -3.5% | -13.4% | -1.1%
CCN(CC)c1ccc(C=Nc2ccc(C#N)cc2)c(O)c1 | 9.4% | -1.2% | -11.6% | -0.2% | -6.6% | 0.7%
O=C(CCCc1ccccc1)NCCC1=CCCCC1 | 0.9% | -3.2% | 23.9µM* | -3.9% | -6.5% | 3.6%
Clc1ccc(-c2ccc(SCc3ccccn3)nn2)cc1 | u | u | u | 2.24µM* | u | 3.16µM*
COCc1cc(C)nc2sc(C(=O)Nc3ccc(OC)cc3)c(N)c12 | u | u | u | 16.0% | x | u
COc1cc(OC)cc(-c2cc3nc(C)c(CCC(=O)Nc4ccc(F)c(Cl)c4)c(C)n3n2)c1 | x | x | u | x | -10.8% | x
Clc1cccc(-n2ncc3c(NC4CCCCCC4)ncnc32)c1 | x | x | 6.01µM* | x | x | x
CC(=O)N1CCN(Cc2nc3cc(NC(=O)c4cccs4)ccc3n2C)CC1 | -0.3% | 2.8% | -5.4% | 1.5% | x | 3.5%
O=C(CSCc1ccc(Cl)cc1)NCCSCc1ccco1 | -2.1% | 9.4% | -15.7% | -11.0% | x | -3.4%
CCN(Cc1ccncc1)Cc1nc(-c2ccc(C(=O)OC)cc2)no1 | 0.1% | 6.0% | 0.7% | -10.5% | x | -4.8%
O=C(Oc1ccccc1F)c1nc(SCc2ccc(F)cc2)ncc1Cl | x | x | -3.3% | x | 8.2% | x
NN(CC(=O)O)CC(=O)O | x | x | x | x | -13.5%[9.22 µM] | x
CC1Oc2ccccc2N(CC(=O)c2ccc(F)cc2)C1=O (centres undefined) | -1.4% | 10.7% | -6.4% | 0.2% | 5.7% | 26.1%
O=C(CCS(=O)(=O)c1ccc(Cl)cc1)Nc1nc(-c2cccnc2)cs1 | x | u | 5.2% | 15.8% | x | u
COc1ccc(N2C(=O)CCC2(C#N)c2ccc(Br)cc2)cc1 (centres undefined) | 3.9% | 0.9% | 1.2% | 0.8% | -4.3% | -1.5%
COc1ccc(C(C(=O)NCC2CCCO2)N(C(=O)CNC(=O)c2ccco2)c2cc(C)ccc2C)cc1OC (centres undefined) | -1.1% | 4.9% | 1.0% | -1.2% | x | -1.0%
CC(=O)N1CCc2cc(N=NC3=C(O)CC(C)(C)CC3=O)ccc21 | u | u | 13.5µM* | 3.98µM* | u | 1.58µM*
CCOC(=O)c1c(S(=O)(=O)NCC(=O)Nc2ccc(F)cc2C)c(C)n(C)c1C | x | x | -1.5% | x | x | x
Cc1ccc(C)c(Cn2nnc3c(=O)[nH]c(C(=O)NCc4ccco4)nc32)c1 | 3.3% | -7.3% | -1.9% | 9.8% | -6.6% | 0.2%
Oc1ccc(/C=N/NC(=S)Nc2cccnc2)c(O)c1 | u | 16.0% | 21.3µM* | -2.1% | -91.8% | -17.5%
COCCNC(=O)CN1N=C(c2ccc(C)cc2)CCC1=O | -0.5% | 2.4% | -1.4% | 2.1% | x | -1.0%
CN(C)S(=O)(=O)N(CC(=O)Nc1ccc(Br)cc1F)c1ccccc1 | x | x | -13.9% | x | -8.1% | x
Cc1ccc(C(=O)/C=C/c2cc(Br)cc(Br)c2O)o1 | -11.0% | 0.0% | 0.8% | -5.3% | x | 3.7%
SMILES | ELG1 genotoxic | ELG1 DNA repair | FLuc modulator | NPC1 promoter act | SMN2 splice up | Rab9 promoter act
Cc1ccc(CNc2nc(C)cs2)cc1 | 1.03µM* | u | 6.01µM* | 2µM* | x | 1.12µM*
CC(=O)OCOC(=O)CN(CC(=O)OCOC(C)=O)c1ccccc1OCCOc1ccccc1N(CC(=O)OCOC(C)=O)CC(=O)OCOC(C)=O | x | x | x | x | -13.3% | x
O=C(NCCc1c[nH]c2ccccc12)C(=O)NCC1OCCN1S(=O)(=O)c1cc(F)ccc1F (centres undefined) | -8.9% | u | -2.2% | 1.7% | x | -1.9%
CCc1ccccc1NCc1nnc2n1CCCCC2 | x | x | -2.6% | x | x | x
O=C(Nc1ccccc1N1CCOCC1)c1ccc2ccccc2n1 | 1.0% | 10.5% | 7.57µM* | 26.0% | 6.8% | 27.8%
CCCc1cc(=O)n2c(nc3ccccc32)[nH]1 | u | u | 16.9µM* | 15.9% | u | u
COc1ccc(OC)c(NC(=O)c2cn(C)c(=O)c3cc(OC)c(OC)cc23)c1 | -2.2% | 20.6µM* | -2.7% | 0.1% | u | -6.0%
Cc1noc2ncnc(NCc3ccc(Cl)cc3)c12 | x | x | 5.4% | x | x | x
CC(C)c1ccc(NC(=S)NN2CCOCC2)cc1 | 16.7% | u | u | u | 22.4µM* | u
CCCCC(=O)NC(=S)Nc1cc(C(=O)O)ccc1OC | 0.8% | 3.8% | 4.4% | -2.1% | 2.9% | -8.1%
Cc1oc2c(c1C(=O)c1ccccc1)C(=O)C(=O)c1ccccc1-2 | -19.3% | u | -4.7% | -46.4% | -92.7% | 8.4%
Cc1nn(C(=O)c2cc3sccc3[nH]2)c(C)c1C | 15.9% | u | 3.01µM* | u | u | u
Cc1cc(OCc2cc(C(=O)N(C)C(C)c3ccccn3)no2)cc(C)c1Cl (centres undefined) | u | u | 19µM* | u | x | u
O=C(COc1ccc(C(=O)c2ccc(F)cc2)cc1)Nc1cccc(S(=O)(=O)N2CCOCC2)c1 | -7.7% | 23.1µM* | x | x | x | x
CC(=O)c1c(C)[nH]c(C(=O)OCC(=O)Nc2ccc3c(c2)OCCO3)c1C | -3.1% | 14.6µM* | x | x | x | x
COC(=O)c1ccc(COc2cccc3c2CCN(Cc2ccccc2)C3=O)o1 | 1.3% | 23.1µM* | -5.0% | -5.0% | -43.5% | -8.7%
COc1ccccc1-c1cc(C(=O)N2CCCC2)no1 | 2.91µM* | u | 7.57µM* | 2.51µM* | x | 2µM*
